Experimental data reported in PubChem BioAssay (EPA / NIEHS).
Active and inactive are the calls of the source. How the source made its calls: active means hit-call score of the fitted dose curve at least 0.9, where 1 is the maximum; inactive means score below 0.9.

Legend:
[1] = target: Bile acid receptor (Homo sapiens) (UniProt Q96RI1); assay: ATG_IR1_CIS: Attagene CIS-FACTORIAL HepG2 Assay for human Nuclear Receptor Subfamily 1 Group H Member 4 (NR1H4), IR1 submotif (AID 2282946); conditions: IR1 reporter transcription, actives raise or lower the signal
How it was run: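 Transient MRTU transfection, HepG2; 24 h dosing; RNA → RT-PCR → 6-FAM primer extension → HpaI digest → capillary electrophoresis fluorescence. Gain/loss of signal fitted relative to DMSO.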

[2] = ATG_GRE_CIS: Attagene CIS-FACTORIAL HepG2 Assay for human Glucocorticoid Response Elements (GRE) (AID 2282947); conditions: HepG2 GRE cis-reporter, Attagene multiplex mRNA; actives raise or lower the signal
How it was run: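 HepG2 cells transiently transfected with multiple cis-promoter reporter units measure endogenous TF activity; 24 h compound exposure. Reporter mRNA quantified by RT-PCR, FAM labelling, HpaI digestion and capillary electrophoresis; bidirectional fit vs DMSO baseline.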

[3] = ATG_ISRE_CIS: Attagene CIS-FACTORIAL HepG2 Assay for human Interferon Regulatory Factor 1 (IRF1) binding to an Interferon-Stimulated Response Element (ISRE) (AID 2282948); conditions: HepG2 ISRE cis-reporter (Attagene), mRNA transcription readout; actives raise or lower the signal
How it was run: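 Quantitation relies on labelled RT-PCR fragments separated by capillary electrophoresis. Human HepG2 cells bearing cis-promoter reporter constructs were treated 24 h; DMSO served as baseline for bidirectional fitting.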

[4] = ATG_M_32_CIS: Attagene CIS-FACTORIAL HepG2 Assay for M32 Transcription Factor (Internal Marker) (AID 2282949); conditions: HepG2 Attagene cis-factorial M32 reporter, mRNA; actives raise or lower the signal;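 further: background control marker of the multiplexed CIS panel rather than a real target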
How it was run: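 Following 24 h chemical exposure of HepG2 cells transiently expressing cis-promoter reporter constructs, reporter transcript levels were determined by RT-PCR with fluorescent labelling and capillary electrophoresis, then fitted bidirectionally against DMSO.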

[5] = ATG_M_06_CIS: Attagene CIS-FACTORIAL HepG2 Assay for M06 Transcription Factor (Internal Marker) (AID 2282950); conditions: HepG2 Attagene CIS-FACTORIAL M06 internal marker reporter; actives raise or lower the signal
How it was run: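 Steps: transfect HepG2 with multiplexed cis-element reporter constructs; dose chemical 24 h; extract RNA with DNase treatment; reverse-transcribe, PCR-amplify, 6-FAM label, HpaI digest; separate fragments by capillary electrophoresis. Activity fitted both directions versus DMSO.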

[6] = target: Hypoxia-inducible factor 1-alpha (Homo sapiens) (UniProt Q16665); assay: ATG_HIF1a_CIS: Attagene CIS-FACTORIAL HepG2 Assay for human Hypoxia Inducible Factor 1 (HIF1A) (AID 2282951); conditions: HepG2 Attagene cis-factorial HIF1a reporter transcription; actives raise or lower the signal
How it was run: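 RT-PCR/capillary electrophoresis fluorescence readout of reporter transcripts from endogenous-TF-driven cis elements in transfected HepG2 cells, 24 h exposure; activity fitted in both directions against DMSO controls.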

[7] = target: Hepatocyte nuclear factor 6 (Homo sapiens) (UniProt Q9UBC0); assay: ATG_HNF6_CIS: Attagene CIS-FACTORIAL HepG2 Assay for human Hepatocyte Nuclear Factor 6 (HNF6) (AID 2282952); conditions: HepG2 Attagene cis-factorial HNF6 reporter transcription; actives raise or lower the signal
How it was run: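 Multiplexed mRNA reporter assay in transfected HepG2; 24 h dosing; RT-PCR plus capillary electrophoresis fluorescence; DMSO-referenced bidirectional curve fitting.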

[8] = target: Heat shock factor protein 1 (Homo sapiens) (UniProt Q00613); assay: ATG_HSE_CIS: Attagene CIS-FACTORIAL HepG2 Assay for human Heat Shock Transcription Factor 1 (HSE) (AID 2282953); conditions: HepG2 HSE cis-reporter, Attagene RNA transcription; actives raise or lower the signal
How it was run: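 Cells were transfected with cis-element-driven reporter constructs, dosed for 24 h, then total RNA was reverse-transcribed and reporter cDNA amplified, FAM-labelled and digested with HpaI. Fragments were resolved by capillary electrophoresis; gain or loss was fitted against DMSO.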

[9] = ATG_MRE_CIS: Attagene CIS-FACTORIAL HepG2 Assay for human Metal Responsive Element (MRE) (AID 2282954); conditions: HepG2 MRE cis-reporter transcription, Attagene multiplex; actives raise or lower the signal
How it was run: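 HepG2 cells transiently transfected with multiple cis-element reporter units measure endogenous MTF1-driven transcription. After 24 h compound exposure, reporter mRNA is quantified by RT-PCR with 6-FAM labelling, HpaI digestion and capillary electrophoresis; bidirectional fits versus DMSO.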

[10] = ATG_PBREM_CIS: Attagene CIS-FACTORIAL HepG2 Assay for human Phenobarbital-responsive Enhancer Module (PBREM) (AID 2282955); conditions: HepG2 PBREM cis-reporter, Attagene multiplexed transcription; actives raise or lower the signal
How it was run: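 Reporter mRNA read by RT-PCR, 6-FAM primer extension, HpaI digestion and capillary electrophoresis. Transfected HepG2 cells, 24 h compound exposure. Gain or loss of signal fitted bidirectionally relative to DMSO baseline.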

[11] = target: Paired box protein Pax-6 (Homo sapiens) (UniProt P26367); assay: ATG_Pax6_CIS: Attagene CIS-FACTORIAL HepG2 Assay for human Paired Box 6 (PAX6) (AID 2282956); conditions: HepG2 CIS-FACTORIAL PAX6 reporter transcription, RNA readout; actives raise or lower the signal
How it was run: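 After twenty-four hours of chemical exposure, transfected HepG2 cells are harvested for RNA. Cis-promoter reporter transcripts are amplified, fluorescently labelled and sized by capillary electrophoresis, with gain and loss of signal scored against DMSO.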

[12] = ATG_PXRE_CIS: Attagene CIS-FACTORIAL HepG2 Assay for human Pregnane X Receptor Element (PXRE) (AID 2282957); conditions: HepG2 Attagene CIS-FACTORIAL PXRE reporter, mRNA; actives raise or lower the signal
How it was run: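 Cells: HepG2, transiently transfected reporter units under cis promoter control. Exposure: 24 h. Detection: reporter mRNA via RT-PCR/CE fluorescence; bidirectional fitting, DMSO-referenced.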

[13] = ATG_PPRE_CIS: Attagene CIS-FACTORIAL HepG2 Assay for human Peroxisome Proliferator-activated Response Element (PPRE) (AID 2282958); conditions: HepG2 PPRE cis-element reporter, Attagene transcription factor profiling; actives raise or lower the signal
How it was run: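 Read-out: fluorescent reporter mRNA fragments resolved by capillary electrophoresis after RT-PCR. HepG2 cells carried transiently transfected PPRE-driven cis reporter constructs and were dosed for 24 h; gain or loss of signal fitted relative to DMSO.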

[14] = ATG_RORE_CIS: Attagene CIS-FACTORIAL HepG2 Assay for human RAR-related Orphan Receptor Element (RORE) (AID 2282959); conditions: HepG2 Attagene cis-factorial RORE reporter, mRNA; actives raise or lower the signal
How it was run: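 Readout: fluorescent reporter mRNA by RT-PCR plus capillary electrophoresis, 24 h after dosing transfected HepG2 cells. Endogenous transcription factor activity on a cis promoter element is measured. Gain or loss of signal fitted against DMSO.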

[15] = ATG_Sox_CIS: Attagene CIS-FACTORIAL HepG2 Assay for human SRY-box transcription factor (SOX) (AID 2282960); conditions: HepG2 Attagene cis-factorial SOX reporter, mRNA; actives raise or lower the signal
How it was run: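 Read-out: fluorescent RT-PCR products of SOX1-linked reporter transcripts resolved by capillary electrophoresis, fitted bidirectionally against DMSO. Transiently transfected HepG2 cells, 24 h after chemical exposure, endogenous transcription factor activity.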

[16] = target: Transcription factor Sp1 (Homo sapiens) (UniProt P08047); assay: ATG_Sp1_CIS: Attagene CIS-FACTORIAL HepG2 Assay for human Specificity Protein 1 (Sp1) (AID 2282961); conditions: HepG2 Sp1 cis-reporter transcription, actives raise or lower the signal
How it was run: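 Read-out: fluorescence of 6-FAM-labeled, HpaI-digested RT-PCR products separated by capillary electrophoresis. HepG2 cells carried transfected cis-element reporter units and were exposed to chemicals for 24 h; gain or loss of signal fitted relative to DMSO.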

[17] = target: Signal transducer and activator of transcription 3 (Homo sapiens) (UniProt P40763); assay: ATG_STAT3_CIS: Attagene CIS-FACTORIAL HepG2 Assay for human Signal Transducer and Activator of Transcription 3 (STAT3) (AID 2282963); conditions: HepG2, Attagene cis-factorial STAT3 reporter transcription; actives raise or lower the signal
How it was run: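 HepG2 cells transiently transfected with cis-element-driven multiple reporter transcription units; after 24 h chemical exposure, reporter mRNA measured by RT-PCR, 6-FAM primer-extension labelling, HpaI digestion and capillary electrophoresis. Bidirectional fitting versus DMSO baseline.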

[18] = ATG_TA_CIS: Attagene CIS-FACTORIAL HepG2 Assay for human TA Basal Promoter (AID 2282964); conditions: HepG2 Attagene CIS-factorial TA basal promoter reporter; actives raise or lower the signal
How it was run: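 Steps: transfect HepG2 with MRTUs; dose 24 h; isolate RNA, DNase-treat, reverse-transcribe; PCR and FAM-label reporter cDNA; digest with HpaI 2h at 37 C; run capillary electrophoresis. Activity fitted both directions against DMSO.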

[19] = ATG_SREBP_CIS: Attagene CIS-FACTORIAL HepG2 Assay for human Sterol Regulatory Element Binding (SREBP) (AID 2282962); conditions: HepG2 Attagene cis-factorial SREBP reporter, mRNA; actives raise or lower the signal
How it was run: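 Twenty-four hours after chemical dosing of transfected HepG2 cultures, reporter RNA was converted to cDNA, amplified, end-labelled with 6-FAM and resolved by capillary electrophoresis. Responses were fitted relative to DMSO.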

[20] = ATG_TCF_b_cat_CIS: Attagene CIS-FACTORIAL HepG2 Assay for human T-Cell-Factor with beta-catenin (TCF/b-cat) (AID 2282965); conditions: HepG2 TCF/beta-catenin cis-reporter transcription, actives raise or lower the signal
How it was run: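 HepG2 cells transiently transfected with multiple cis-promoter-regulated reporter transcription units, so endogenous transcription factor activity is measured. Reporter mRNA read 24 hours after dosing by RT-PCR, fluorescent labelling and capillary electrophoresis; bidirectional fitting against DMSO.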

Measured: AC50

Bile acid receptor (Homo sapiens), sequence (Q96RI1 whole entry, looked up): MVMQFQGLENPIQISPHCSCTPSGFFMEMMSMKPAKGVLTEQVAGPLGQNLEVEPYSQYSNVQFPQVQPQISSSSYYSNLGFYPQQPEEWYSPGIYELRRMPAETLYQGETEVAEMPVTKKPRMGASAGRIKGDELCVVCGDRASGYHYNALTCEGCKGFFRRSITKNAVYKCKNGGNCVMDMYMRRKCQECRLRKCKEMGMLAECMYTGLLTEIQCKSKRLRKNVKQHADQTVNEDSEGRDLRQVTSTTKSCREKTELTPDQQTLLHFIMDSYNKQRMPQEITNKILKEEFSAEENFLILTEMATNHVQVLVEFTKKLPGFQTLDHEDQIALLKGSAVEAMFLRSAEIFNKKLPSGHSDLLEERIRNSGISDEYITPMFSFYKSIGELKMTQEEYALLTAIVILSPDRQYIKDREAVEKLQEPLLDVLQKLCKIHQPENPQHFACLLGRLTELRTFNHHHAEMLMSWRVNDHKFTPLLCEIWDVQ
Paired box protein Pax-6 (Homo sapiens), sequence (P26367 whole entry, looked up): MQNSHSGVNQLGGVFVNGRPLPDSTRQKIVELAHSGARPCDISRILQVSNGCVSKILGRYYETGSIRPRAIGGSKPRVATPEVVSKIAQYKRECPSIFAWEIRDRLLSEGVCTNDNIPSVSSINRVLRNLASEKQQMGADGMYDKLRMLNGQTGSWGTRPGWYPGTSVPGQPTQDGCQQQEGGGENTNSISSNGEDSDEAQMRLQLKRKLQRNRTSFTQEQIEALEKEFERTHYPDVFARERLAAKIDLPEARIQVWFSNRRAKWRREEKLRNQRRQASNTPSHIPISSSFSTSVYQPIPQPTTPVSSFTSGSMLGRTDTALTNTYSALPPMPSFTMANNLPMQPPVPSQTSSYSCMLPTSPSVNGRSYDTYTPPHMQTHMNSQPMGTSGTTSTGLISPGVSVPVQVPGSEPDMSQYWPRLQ
Hepatocyte nuclear factor 6 (Homo sapiens), sequence (Q9UBC0 whole entry, looked up): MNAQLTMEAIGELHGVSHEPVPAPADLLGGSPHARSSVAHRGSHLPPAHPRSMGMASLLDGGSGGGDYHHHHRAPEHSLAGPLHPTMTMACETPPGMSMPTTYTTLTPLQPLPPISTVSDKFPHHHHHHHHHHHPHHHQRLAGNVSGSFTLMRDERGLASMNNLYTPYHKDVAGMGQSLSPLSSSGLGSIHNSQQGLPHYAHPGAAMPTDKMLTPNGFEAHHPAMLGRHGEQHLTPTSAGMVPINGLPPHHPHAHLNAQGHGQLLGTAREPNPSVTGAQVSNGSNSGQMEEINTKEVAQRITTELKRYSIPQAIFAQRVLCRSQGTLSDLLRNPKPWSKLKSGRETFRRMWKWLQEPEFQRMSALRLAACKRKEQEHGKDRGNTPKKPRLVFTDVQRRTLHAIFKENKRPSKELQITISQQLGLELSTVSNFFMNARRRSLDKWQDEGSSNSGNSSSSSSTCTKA
Heat shock factor protein 1 (Homo sapiens), sequence (Q00613 whole entry, looked up, the tested form may be a part): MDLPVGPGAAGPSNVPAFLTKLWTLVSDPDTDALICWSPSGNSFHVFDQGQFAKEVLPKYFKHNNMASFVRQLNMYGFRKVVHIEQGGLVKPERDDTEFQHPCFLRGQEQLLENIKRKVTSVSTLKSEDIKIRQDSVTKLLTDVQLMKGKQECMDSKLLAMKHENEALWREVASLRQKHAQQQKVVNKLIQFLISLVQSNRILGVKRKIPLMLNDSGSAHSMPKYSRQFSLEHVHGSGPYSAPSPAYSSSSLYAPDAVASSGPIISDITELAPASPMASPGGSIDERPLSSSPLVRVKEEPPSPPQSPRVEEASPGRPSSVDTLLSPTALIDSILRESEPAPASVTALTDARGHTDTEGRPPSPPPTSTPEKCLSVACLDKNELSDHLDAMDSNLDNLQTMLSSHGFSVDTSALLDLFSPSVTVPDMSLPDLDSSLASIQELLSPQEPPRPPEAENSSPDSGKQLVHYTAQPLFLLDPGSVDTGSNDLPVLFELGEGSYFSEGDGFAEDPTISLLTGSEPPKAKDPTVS
Transcription factor Sp1 (Homo sapiens), sequence (P08047 whole entry, looked up): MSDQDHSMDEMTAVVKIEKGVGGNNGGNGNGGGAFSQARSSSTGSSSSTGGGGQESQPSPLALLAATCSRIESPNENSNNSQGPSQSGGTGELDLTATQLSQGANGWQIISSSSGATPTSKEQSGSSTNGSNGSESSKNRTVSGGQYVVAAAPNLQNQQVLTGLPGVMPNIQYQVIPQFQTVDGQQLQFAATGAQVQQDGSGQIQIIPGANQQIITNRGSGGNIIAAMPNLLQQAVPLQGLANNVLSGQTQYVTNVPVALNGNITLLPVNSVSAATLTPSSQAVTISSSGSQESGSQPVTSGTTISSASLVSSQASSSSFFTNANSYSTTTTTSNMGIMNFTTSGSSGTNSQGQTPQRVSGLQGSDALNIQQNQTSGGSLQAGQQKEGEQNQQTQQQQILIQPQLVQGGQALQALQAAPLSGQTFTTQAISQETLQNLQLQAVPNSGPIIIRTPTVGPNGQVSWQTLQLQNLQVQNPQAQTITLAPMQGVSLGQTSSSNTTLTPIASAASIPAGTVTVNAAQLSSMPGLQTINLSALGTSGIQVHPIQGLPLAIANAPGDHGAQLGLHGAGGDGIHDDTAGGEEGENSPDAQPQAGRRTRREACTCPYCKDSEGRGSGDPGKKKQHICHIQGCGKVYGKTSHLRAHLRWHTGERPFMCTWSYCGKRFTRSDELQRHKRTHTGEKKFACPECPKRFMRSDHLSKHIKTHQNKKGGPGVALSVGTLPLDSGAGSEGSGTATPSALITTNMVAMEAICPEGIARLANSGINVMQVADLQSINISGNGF
Hypoxia-inducible factor 1-alpha (Homo sapiens), sequence (Q16665 whole entry, looked up): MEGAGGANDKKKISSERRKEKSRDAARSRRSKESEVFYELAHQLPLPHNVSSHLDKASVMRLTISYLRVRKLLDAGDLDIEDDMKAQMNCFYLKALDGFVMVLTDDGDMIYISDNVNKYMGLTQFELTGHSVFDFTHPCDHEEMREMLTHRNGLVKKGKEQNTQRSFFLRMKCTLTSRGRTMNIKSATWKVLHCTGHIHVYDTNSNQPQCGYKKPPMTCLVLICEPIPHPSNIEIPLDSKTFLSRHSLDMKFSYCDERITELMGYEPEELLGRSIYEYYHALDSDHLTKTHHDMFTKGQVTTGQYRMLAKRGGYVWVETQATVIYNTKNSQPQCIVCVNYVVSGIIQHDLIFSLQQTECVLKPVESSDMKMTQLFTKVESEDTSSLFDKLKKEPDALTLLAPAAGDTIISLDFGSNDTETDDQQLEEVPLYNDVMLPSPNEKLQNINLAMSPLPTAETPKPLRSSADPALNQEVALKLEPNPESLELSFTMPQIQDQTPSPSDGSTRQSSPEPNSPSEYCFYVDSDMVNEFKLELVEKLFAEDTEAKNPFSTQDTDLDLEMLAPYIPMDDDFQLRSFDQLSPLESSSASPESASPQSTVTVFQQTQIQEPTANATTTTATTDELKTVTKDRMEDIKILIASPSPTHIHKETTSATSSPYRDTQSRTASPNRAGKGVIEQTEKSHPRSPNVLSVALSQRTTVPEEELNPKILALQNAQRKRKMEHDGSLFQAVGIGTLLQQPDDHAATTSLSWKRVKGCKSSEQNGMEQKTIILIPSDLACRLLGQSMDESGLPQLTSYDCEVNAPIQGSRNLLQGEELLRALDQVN
Signal transducer and activator of transcription 3 (Homo sapiens), sequence (P40763 whole entry, looked up): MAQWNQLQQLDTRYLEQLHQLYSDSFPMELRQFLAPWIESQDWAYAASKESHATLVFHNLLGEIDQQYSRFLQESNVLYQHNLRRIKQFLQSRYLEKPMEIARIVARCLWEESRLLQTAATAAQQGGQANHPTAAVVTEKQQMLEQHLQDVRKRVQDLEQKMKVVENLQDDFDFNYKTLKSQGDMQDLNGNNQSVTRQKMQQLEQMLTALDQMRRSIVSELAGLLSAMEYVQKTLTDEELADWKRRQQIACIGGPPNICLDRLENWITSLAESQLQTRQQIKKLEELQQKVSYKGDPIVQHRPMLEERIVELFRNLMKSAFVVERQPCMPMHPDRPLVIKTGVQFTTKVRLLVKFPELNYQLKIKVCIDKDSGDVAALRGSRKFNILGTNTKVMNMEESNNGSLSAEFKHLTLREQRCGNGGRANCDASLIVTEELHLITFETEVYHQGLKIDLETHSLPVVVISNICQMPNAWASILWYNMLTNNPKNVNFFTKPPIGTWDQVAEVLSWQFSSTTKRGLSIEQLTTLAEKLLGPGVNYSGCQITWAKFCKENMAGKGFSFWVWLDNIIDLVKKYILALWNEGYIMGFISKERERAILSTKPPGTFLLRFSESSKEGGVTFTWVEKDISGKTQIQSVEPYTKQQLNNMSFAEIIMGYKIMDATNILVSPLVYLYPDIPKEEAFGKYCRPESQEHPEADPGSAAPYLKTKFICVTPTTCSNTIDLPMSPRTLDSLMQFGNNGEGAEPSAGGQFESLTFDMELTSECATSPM

CCCCCCCCC=CCCCCCCCC1=NCCN1CCO
active: [1] 26.1 µM | [3] 189 µM | [12] 60.6 µM | [13] 0.261 µM | [17] 25.9 µM
not listed: [19] | [20]
inactive: all other assays above

CCCCCCCCCCCCS(=O)(=O)Cl
not listed: [12]
inactive: all other assays above

Cc1cc(CCC(=O)OCCOCCOCCOC(=O)CCc2cc(C)c(O)c(C(C)(C)C)c2)cc(C(C)(C)C)c1O
active: [9] 26.6 µM | [10] 17.7 µM | [12] 24.3 µM
not listed: [13] | [17] | [20]
inactive: all other assays above

CC(=O)O[C@@H]1C[C@@H]2CC[C@@]1(C)C2(C)C
not listed: [13]
inactive: all other assays above

CN(C)C(=S)SC(=S)N(C)C
active: [9] 100 µM | [12] 73.8 µM | [13] 46.2 µM
not listed: [20]
inactive: all other assays above

CCCCCCCCCCCCN1CCCCCC1=O
active: [8] 15.8 µM | [10] 9.68 µM | [12] 1.46 µM
inactive: all other assays above

FC(F)(F)COCC(F)(F)F
not listed: [10]
inactive: all other assays above
